Laboratory results reported in PubChem BioAssay (NCATS).
Results filed as inconclusive are left out. Active and inactive are the calls of the source. Unless noted, calls come from the whole dose curve; as a rule, active = well fitted curve in the direction sought with a large enough effect; inconclusive = small, poorly fitted or top-dose-only effect, or another doubt; inactive = no such curve, though single readings can be large; an effect the other way counts as inactive or inconclusive. Starred links: 1 amine or outer side, 2 acyl side, 3 side chain; linkers in the order of their positions; H or OH if unused. Positions of bridges follow the written chain, without caps; N, C: chain ends. Non-standard residues stand in square brackets, D forms with d. Residues, ends and D or L forms follow the SMILES beside them. *: point of attachment. X1 = NC1=N[C@@H](O)C[C@@H]([C@@H](N[*:1])C(=O)[*:2])N1; ΔAla(Z-3-ureido) = NC(=O)N/C=C(\N)C(=O)O; β3hOrn = NCCC[C@H](N)CC(=O)*; Dap = NC[C@H](N)C(=O)O

Key:
[1] = AP1 Signaling Pathway (AID 357; active = well fitted curve in either direction with a large enough effect, not every such curve was filed as active;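 note: ME-180 reporter cells stimulated with EGF at its EC50 level; % is set by controls: 0 for no effect and ±100 for the full control effect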)
In short: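 Titration-series screen for positive or negative modulators of EC50 EGF-induced signaling in ME-180 cells carrying an AP-1-driven beta-lactamase reporter. After 5 hours at 37 degrees Celsius, CCF4 460nm/530nm emission ratio gave %Activity; AC50 values derived.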

[2] = NFAT Signaling Pathway (AID 444; active = well fitted curve in either direction with a large enough effect, not every such curve was filed as active;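 note: carbachol stimulus at about its EC50 of 1 µM final; % is set by controls: 0 for no effect and ±100 for the full control effect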); conditions: Jurkat NFAT-bla M1, carbachol, beta-lactamase ratio, 5 h; at 17.2 µM (top of the series) unless noted
In short: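 Read-out: CCF4 FRET ratio (460 nm/530 nm) after 1 h RT dye loading, used for %activity and AC50 from titration series. Cells: Jurkat NFAT-β-lactamase/M1 line, treated with compound plus 1 uM carbachol for 5 h, 37 °C.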

[3] = Stat Signaling Pathway (AID 446; active = well fitted curve in either direction with a large enough effect, not every such curve was filed as active;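 note: ME-180 cervical cancer cells given 40 pM IL-6 alongside compound; SIE-controlled beta-lactamase reporter measured as 460/530 nm FRET emission ratio; % is set by controls: 0 for no effect and ±100 for the full control effect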)
In short: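 Overnight-plated ME-180 cells bearing a STAT Inducible Element beta-lactamase reporter; 5 h co-exposure to compound and 40 pM IL-6; values normalized to 300 pM IL-6 and 125 nM JAK inhibitor controls.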

[4] = molecular target: Mitogen-activated protein kinase 10 (Mus musculus) (UniProt Q61831); assay: JNK3 AlphaScreen Assay (AID 530; active = well fitted curve in either direction with a large enough effect, not every such curve was filed as active;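 note: kinase came from lysate of stimulated human HepG2 cells; signal reports phosphorylation of biotinylated GST-cJun 1-79 at Ser73 with 10 µM ATP; % is set by controls: 0 for no effect and ±100 for the full control effect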)
In short: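 qHTS titrations with 15 min compound pre-incubation before adding ATP (10 uM final). Read-out: AlphaScreen of Ser73-phosphorylated biotin-GST-cJun using HepG2 lysate JNK3 activated by IL-1β and TNFα.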

[5] = molecular target: 3',5'-cyclic-AMP phosphodiesterase 4B (Homo sapiens) (UniProt Q07343); assay: qHTS Assay for Inhibitors of PDE-IV (AID 607; active = well fitted activation curve with a large enough effect in the main read-out, with a control signal flat, not every such curve was filed as active; note: % of control where 0% means no effect)
In short: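 Live HEK293 cells with a modified cyclic nucleotide-gated (CNG) channel report intracellular cAMP via membrane-potential dye fluorescence (ex 535/em 590 nm). Endogenous PDE-IV was targeted. Compounds were tested at up to 22.9 uM final; RO 20-1724 100 uM served as control.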

[6] = qHTS Assay for Lipid Storage Modulators (AID 1519; calls by dose curve); conditions: Drosophila S3 cells, BODIPY lipid droplet/cell ratio, laser cytometry, cells loaded with oleic acid; for activity change, negative = inhibition: at 25.7 µM (top of the series)
In short: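 Cells seeded at 5,000 per well were treated with compounds over a concentration series and loaded with oleic acid (400 uM, as added). Lipid droplet fluorescence (488 nm excitation, 500-530 nm channel) was read by laser-scanning cytometry and normalized to 20 uM Triacsin C.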

[7] = molecular target: Ubiquitin carboxyl-terminal hydrolase 1 (Homo sapiens) (UniProt O94782); assay: Inhibitors of USP1/UAF1: Pilot qHTS (AID 504865);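 note: rhodamine fluorescence freed from ubiquitin-rhodamine substrate followed over time; top concentration of the series differs between compounds; % is set by controls: 0 for no effect and ±100 for the full control effect; nearly all actives have a fitted effect of over 35% in size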
In short: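 Kinetic fluorescence assay: 1nM USP1/UAF1, 15 min compound preincubation, then 150nM Ub-Rho; 480/540 nm.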

[8] = molecular target: Glucocorticoid receptor (Homo sapiens) (UniProt P04150); assay: GR-GFP Redistribution (AID 450;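 active = compounds whose dose series gives a full or clear partial fitted curve of increased nuclear translocation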; note: potency is the fitted concentration of half-maximal effect); conditions: U2OS GR-GFP nuclear translocation, laser cytometry, 2 h
[9] = molecular target: Glucocorticoid receptor (Homo sapiens) (UniProt P04150); assay: GR-EFC Redistribution (AID 451; calls by dose curve; note: potency is the fitted concentration of half-maximal effect); conditions: CHO-K1 GR-EFC translocation, beta-gal luminescence, 2 h
In short: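 Translocation of GR-ED fusion to nuclear EA restores b-gal, read by luminescence after 1 h room-temperature detection. Engineered CHO-K1 biosensor cells, 1,000/well, exposed 2 h at 37 C to titrations up to 46 uM final.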

[10] = molecular target: ATP-dependent 6-phosphofructokinase (Trypanosoma brucei brucei) (UniProt O15648); assay: qHTS Assay to Find Inhibitors of T. brucei phosphofructokinase: hit validation (AID 492961)
In short: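 ADP-Glo luminescence read-out of ADP formed by 1.25 nM PFK from 0.1 mM ATP and 0.5 mM F6P (TEA pH 8.0, 45 min, RT). Compounds titrated; activity normalized to no-enzyme and full-enzyme controls.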

[11] = S16 Schwann cell PMP22 intronic element firefly luciferase assay (AID 624032);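 note: plate controls were DMSO for no effect and PTC124 positive control mean for full effect; nearly all actives have a fitted effect of over 30% in size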
In short: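 Luciferase reporter of PMP22 intronic-element expression in stably transfected S16 rat Schwann cells, read by ONE-Glo luminescence after 24 h compound exposure at 37 C. Activity scaled between DMSO (0%) and positive-control PTC124; concentration-effect curves quality-classified.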

[12] = qHTS profiling for inhibitors of Plasmodium falciparum proliferation (AID 504749);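 note: 0% = DMSO vehicle and full inhibition = artemisinin control; nearly all actives have a fitted effect of over 60% in size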; conditions: P. falciparum in erythrocytes, SYBR Green DNA, 72 h, at 12.8 µM (top of the series)
In short: (§1)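 SYBR Green fluorescence of parasite DNA, read after lysis and overnight dark incubation, measured growth over 72 h in erythrocyte culture at 0.3% parasitemia and 2.5% hematocrit. Data normalised to DMSO and 0.29 uM artemisinin, with plate-drift correction.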

C2A = assay: as above; conditions: P. falciparum in erythrocytes, SYBR Green DNA, 72 h; series mostly up to 12.8 µM
In short: as §1

CP201 = assay: as above; conditions: P. falciparum in erythrocytes, SYBR Green DNA, 72 h; series mostly up to 12.8 µM
In short: as §1

CP238 = assay: as above; conditions: P. falciparum in erythrocytes, SYBR Green DNA, 72 h; series mostly up to 12.8 µM
In short: as §1

CP250 = assay: as above; conditions: P. falciparum in erythrocytes, SYBR Green DNA, 72 h; series mostly up to 12.8 µM
In short: as §1

FAB9 = assay: as above; conditions: P. falciparum in erythrocytes, SYBR Green DNA, 72 h; series mostly up to 12.8 µM
In short: as §1

JCK = assay: as above; conditions: P. falciparum in erythrocytes, SYBR Green DNA, 72 h; series mostly up to 12.8 µM
In short: as §1

PC49 = assay: as above; conditions: P. falciparum in erythrocytes, SYBR Green DNA, 72 h; series mostly up to 12.8 µM
In short: as §1

SC27B = assay: as above; conditions: P. falciparum in erythrocytes, SYBR Green DNA, 72 h; series mostly up to 12.8 µM
In short: as §1

[13] = measured here: cell count channel max response
[14] = measured here: lipid channel max response

Sequence of Glucocorticoid receptor (Homo sapiens) (P04150 whole entry, looked up, the tested form may be a part): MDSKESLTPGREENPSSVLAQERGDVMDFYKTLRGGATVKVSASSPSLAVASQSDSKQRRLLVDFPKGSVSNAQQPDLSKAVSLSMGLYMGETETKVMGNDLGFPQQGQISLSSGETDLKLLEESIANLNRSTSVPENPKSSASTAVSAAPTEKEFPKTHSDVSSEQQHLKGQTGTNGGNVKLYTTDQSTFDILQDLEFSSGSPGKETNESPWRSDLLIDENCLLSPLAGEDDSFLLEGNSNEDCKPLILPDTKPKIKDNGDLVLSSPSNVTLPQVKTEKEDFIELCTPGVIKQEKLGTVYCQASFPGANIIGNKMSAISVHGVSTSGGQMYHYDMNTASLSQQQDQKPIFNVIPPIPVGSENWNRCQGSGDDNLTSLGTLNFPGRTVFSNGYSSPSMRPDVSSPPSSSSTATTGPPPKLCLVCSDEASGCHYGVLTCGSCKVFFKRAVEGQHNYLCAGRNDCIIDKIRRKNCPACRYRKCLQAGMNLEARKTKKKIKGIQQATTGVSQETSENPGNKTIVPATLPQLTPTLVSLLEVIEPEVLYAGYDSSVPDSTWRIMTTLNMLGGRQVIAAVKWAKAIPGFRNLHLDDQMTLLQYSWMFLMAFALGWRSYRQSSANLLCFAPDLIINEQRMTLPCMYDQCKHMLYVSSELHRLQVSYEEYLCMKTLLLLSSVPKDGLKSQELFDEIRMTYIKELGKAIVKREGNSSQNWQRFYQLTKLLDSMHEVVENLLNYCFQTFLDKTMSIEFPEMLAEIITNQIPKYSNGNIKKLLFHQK
Sequence of 3',5'-cyclic-AMP phosphodiesterase 4B (Homo sapiens) (Q07343 whole entry, looked up): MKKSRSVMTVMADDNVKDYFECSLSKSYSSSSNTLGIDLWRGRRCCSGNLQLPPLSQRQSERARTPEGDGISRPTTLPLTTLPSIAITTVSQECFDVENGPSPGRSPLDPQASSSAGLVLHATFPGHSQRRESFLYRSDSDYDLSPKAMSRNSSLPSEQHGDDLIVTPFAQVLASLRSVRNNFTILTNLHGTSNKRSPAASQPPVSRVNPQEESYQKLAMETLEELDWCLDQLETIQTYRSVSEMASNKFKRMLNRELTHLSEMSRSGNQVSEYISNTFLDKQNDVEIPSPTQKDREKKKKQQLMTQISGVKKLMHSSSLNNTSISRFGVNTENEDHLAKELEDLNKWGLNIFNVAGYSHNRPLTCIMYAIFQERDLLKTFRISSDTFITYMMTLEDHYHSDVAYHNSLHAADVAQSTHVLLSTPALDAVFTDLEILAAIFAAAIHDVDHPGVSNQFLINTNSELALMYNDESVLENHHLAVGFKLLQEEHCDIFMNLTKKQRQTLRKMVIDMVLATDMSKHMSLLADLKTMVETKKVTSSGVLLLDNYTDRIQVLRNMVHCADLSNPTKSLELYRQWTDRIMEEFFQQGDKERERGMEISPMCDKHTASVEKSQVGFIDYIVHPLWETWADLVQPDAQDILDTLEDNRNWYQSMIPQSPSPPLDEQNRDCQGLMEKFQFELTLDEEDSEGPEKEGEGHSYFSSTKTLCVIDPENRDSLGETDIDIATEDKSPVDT
Sequence of ATP-dependent 6-phosphofructokinase (Trypanosoma brucei brucei) (O15648 whole entry, looked up): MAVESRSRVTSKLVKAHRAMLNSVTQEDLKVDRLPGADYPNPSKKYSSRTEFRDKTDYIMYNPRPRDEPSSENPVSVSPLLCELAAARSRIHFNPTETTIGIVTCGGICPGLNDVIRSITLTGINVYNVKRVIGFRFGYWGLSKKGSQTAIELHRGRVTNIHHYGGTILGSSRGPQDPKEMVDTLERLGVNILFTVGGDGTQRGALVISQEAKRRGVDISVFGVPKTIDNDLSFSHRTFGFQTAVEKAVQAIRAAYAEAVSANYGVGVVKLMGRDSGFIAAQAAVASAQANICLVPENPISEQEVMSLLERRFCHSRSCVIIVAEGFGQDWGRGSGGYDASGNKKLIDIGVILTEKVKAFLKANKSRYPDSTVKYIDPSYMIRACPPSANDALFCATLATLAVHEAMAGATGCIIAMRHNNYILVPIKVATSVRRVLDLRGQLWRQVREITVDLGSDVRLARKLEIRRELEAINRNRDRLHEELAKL
Sequence of Ubiquitin carboxyl-terminal hydrolase 1 (Homo sapiens) (O94782 whole entry, looked up): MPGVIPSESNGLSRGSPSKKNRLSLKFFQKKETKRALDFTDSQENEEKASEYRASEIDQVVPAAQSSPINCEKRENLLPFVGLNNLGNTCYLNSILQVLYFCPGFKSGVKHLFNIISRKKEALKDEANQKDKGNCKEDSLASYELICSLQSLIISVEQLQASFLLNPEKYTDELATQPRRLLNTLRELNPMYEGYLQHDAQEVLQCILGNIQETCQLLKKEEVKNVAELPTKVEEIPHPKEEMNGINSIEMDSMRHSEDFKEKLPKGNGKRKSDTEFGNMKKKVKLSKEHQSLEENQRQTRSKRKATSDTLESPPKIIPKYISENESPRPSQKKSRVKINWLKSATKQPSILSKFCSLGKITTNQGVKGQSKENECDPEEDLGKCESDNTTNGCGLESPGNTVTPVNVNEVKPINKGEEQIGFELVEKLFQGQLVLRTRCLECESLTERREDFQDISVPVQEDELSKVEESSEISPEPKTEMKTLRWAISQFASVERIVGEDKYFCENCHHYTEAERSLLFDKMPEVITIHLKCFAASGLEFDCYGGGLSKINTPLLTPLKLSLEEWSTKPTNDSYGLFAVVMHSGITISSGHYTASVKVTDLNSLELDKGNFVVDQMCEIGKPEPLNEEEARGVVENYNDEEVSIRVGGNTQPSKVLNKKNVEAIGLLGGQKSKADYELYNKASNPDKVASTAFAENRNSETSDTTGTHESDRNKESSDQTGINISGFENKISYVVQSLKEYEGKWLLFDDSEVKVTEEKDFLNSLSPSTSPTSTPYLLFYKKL

C[C@H](CCC(=O)O)[C@H]1CC[C@@H]2[C@H]3[C@@H](CC[C@@]21C)[C@]1(C)CC[C@H](O)C[C@@H]1C[C@@H]3O
-6.52%: max response [6, 13]
-4.97%: max response [6, 14]
inactive: outcome [1] | activity change, negative = inhibition [2] -6.74% | outcome [3] | Potency [4] | outcome [5] | activity change, negative = inhibition [6] 0.999% | Potency [7]

CN1CCCN=C1/C=C\c1cccs1
inactive: outcome [1] | activity change, negative = inhibition [2] -25.3% | outcome [3] | Potency [8] > 20.6 µM | Potency [9] > 20.6 µM | Potency [4] | outcome [5] | activity change, negative = inhibition [6] 0.765%
-6.05%: max response [6, 13]
-6.06%: max response [6, 14]

C[C@@H](C(=O)O)c1ccc(N2Cc3ccccc3C2=O)cc1
-10.4%: max response [6, 14]
-8.47%: max response [6, 13]
inactive: outcome [1] | activity change, negative = inhibition [2] 11.8% | Potency [8] > 20.6 µM | Potency [9] > 20.6 µM | Potency [4] | activity change, negative = inhibition [6] -0.476% | Potency [7]

C[C@@]12CCC(=O)C[C@@H]1CC(=O)[C@H]1[C@H]3CCC[C@]3(C)C(=O)C[C@@H]12 (tested in a mixture with another compound)
inactive: outcome [1] | activity change, negative = inhibition [2] -7.43% | outcome [3] | Potency [8] > 20.6 µM | Potency [9] > 20.6 µM | Potency [4] | outcome [5] | activity change, negative = inhibition [6] 0.558% | Potency [7]
4.64%: max response [6, 14]
2.78%: max response [6, 13]

COc1c(O[C@H]2O[C@@H](CO)[C@@H](O)[C@@H](O)[C@@H]2O)cc2c(c1OC)-c1ccc(SC)c(=O)cc1[C@H](NC(C)=O)CC2
3.12%: max response [6, 13]
2.91%: max response [6, 14]
inactive: outcome [1] | activity change, negative = inhibition [2] 5.96% | outcome [3] | Potency [4] | outcome [5] | activity change, negative = inhibition [6] -1.68% | outcome [10] | Potency [7] | Potency [11] | activity, negative = inhibition ([12]; parasite line A) 5.35% | activity, negative = inhibition ([12]; parasite line B) 4.25% | Potency (C2A) | Potency (CP201) | Potency (CP238) | Potency (CP250) | Potency (FAB9) | Potency (JCK) | Potency (PC49) | Potency (SC27B)

CO[C@@H]1C[C@H](O[C@H]2[C@@H](C)[C@H](O[C@@H]3O[C@@H](C)C[C@@H](N(C)C)[C@@H]3OC(C)=O)[C@H](C)C[C@]3(CO3)C(=O)[C@H](C)[C@H](OC(C)=O)[C@H](C)[C@H](C)OC(=O)[C@@H]2C)O[C@H](C)[C@@H]1OC(C)=O
-6.43%: max response [6, 13]
inactive: outcome [1] | activity change, negative = inhibition [2] 11.7% | outcome [3] | Potency [4] | outcome [5] | activity change, negative = inhibition [6] -1.3% | outcome [10] | Potency [7] | Potency [11] | activity, negative = inhibition ([12]; parasite line A) -21.7% | activity, negative = inhibition ([12]; parasite line B) -14.9% | Potency (C2A) | Potency (CP201) | Potency (CP238) | Potency (CP250) | Potency (FAB9) | Potency (JCK) | Potency (PC49) | Potency (SC27B)
-9.02%: max response [6, 14]

COc1ccc(OC)c([C@H](O)CNC(=O)CN)c1
0.279%: max response [6, 13]
-0.25%: max response [6, 14]
inactive: outcome [1] | activity change, negative = inhibition [2] -3.71% | Potency [8] > 20.6 µM | Potency [9] > 20.6 µM | Potency [4] | outcome [5] | activity change, negative = inhibition [6] 0.926% | outcome [10] | Potency [7] | Potency [11] | activity, negative = inhibition ([12]; parasite line A) -3.94% | activity, negative = inhibition ([12]; parasite line B) 1.53% | Potency (C2A) | Potency (CP201) | Potency (CP238) | Potency (CP250) | Potency (FAB9) | Potency (JCK) | Potency (PC49) | Potency (SC27B)

NCCC[C@H](N)CC(=O)N[C@H]1CNC(=O)[C@@H]([C@@H]2C[C@H](O)N=C(N)N2)NC(=O)/C(=C/NC(N)=O)NC(=O)[C@@H](CO)NC(=O)[C@@H](CO)NC1=O (β3hOrn-[Dap][dS][dS][ΔAla(Z-3-ureido)][X1]; lactam 1-C)
-7.39%: max response [6, 14]
-7.09%: max response [6, 13]
inactive: outcome [1] | activity change, negative = inhibition [2] -11.1% | outcome [3] | Potency [4] | outcome [5] | activity change, negative = inhibition [6] 0.925% | Potency [7]

CC(C)(CO)[C@H](O)C(=O)NCCC(=O)O
inactive: outcome [1] | activity change, negative = inhibition [2] 8.26% | outcome [3] | Potency [4] | outcome [5] | activity change, negative = inhibition [6] -0.81%
6.98%: max response [6, 14]
7.75%: max response [6, 13]

CC[C@]1(c2ccccc2)NC(=O)N(C)C1=O
11.1%: max response [6, 13]
11.3%: max response [6, 14]
inactive: outcome [1] | activity change, negative = inhibition [2] -14.9% | outcome [3] | Potency [4] | outcome [5] | activity change, negative = inhibition [6] 0.43% | Potency [7]

NCC[C@H](O)C(=O)N[C@H]1C[C@@H](N)[C@@H](O[C@H]2O[C@@H](CN)[C@@H](O)[C@@H](O)[C@@H]2O)[C@@H](O)[C@@H]1O[C@H]1O[C@@H](CO)[C@@H](O)[C@@H](N)[C@@H]1O
inactive: outcome [1] | activity change, negative = inhibition [2] -4.44% | Potency [8] > 20.6 µM | Potency [9] > 20.6 µM | Potency [4] | outcome [5] | activity change, negative = inhibition [6] -0.738%
11.3%: max response [6, 14]
11.5%: max response [6, 13]

CC1(C)S[C@@H]2[C@H](NC(=O)[C@@H](N)c3ccc(O)cc3)C(=O)N2[C@H]1C(=O)O
-10.4%: max response [6, 14]
-7.54%: max response [6, 13]
inactive: outcome [1] | activity change, negative = inhibition [2] -4.29% | outcome [3] | Potency [4] | outcome [5] | activity change, negative = inhibition [6] -0.615% | Potency [7]

CCc1c(C)[nH]c2c1C(=O)[C@H](CN1CCOCC1)CC2
-8.85%: max response [6, 13]
-8.65%: max response [6, 14]
inactive: outcome [1] | activity change, negative = inhibition [2] -21.1% | outcome [3] | Potency [4] | outcome [5] | activity change, negative = inhibition [6] 0.521% | outcome [10] | Potency [11] | activity, negative = inhibition ([12]; parasite line A) 13% | activity, negative = inhibition ([12]; parasite line B) 6.66% | Potency (C2A) | Potency (CP201) | Potency (CP238) | Potency (CP250) | Potency (FAB9) | Potency (JCK) | Potency (PC49) | Potency (SC27B)
